Whole data set: some 110,000 compounds, median “z-score” near -0.1, cut for the highest 2% near 2. Only a selection was taken, and the highest values are over-represented in it overall. Activity calls are given as the source filed them.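 The calls were made as follows: active = z-score in the third read window above 3 or below -3; inactive = the rest.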
Target: Metabotropic glutamate receptor 8 (Rattus norvegicus) (UniProt P70579)
Experiment: mGluR8 Gi/Go-coupled signaling modulation – cell-based, rat, thallium flux, HTS, primary screen (AID 488969)
Conditions: HEK293 rat mGluR8, GIRK (G protein-gated inwardly rectifying potassium channel) thallium flux, FluoZin2; at 10 µM; stronger effect = higher value; submaximal glutamate (EC20) added with thallium

Sequence of Metabotropic glutamate receptor 8 (Rattus norvegicus) (P70579 whole entry, looked up): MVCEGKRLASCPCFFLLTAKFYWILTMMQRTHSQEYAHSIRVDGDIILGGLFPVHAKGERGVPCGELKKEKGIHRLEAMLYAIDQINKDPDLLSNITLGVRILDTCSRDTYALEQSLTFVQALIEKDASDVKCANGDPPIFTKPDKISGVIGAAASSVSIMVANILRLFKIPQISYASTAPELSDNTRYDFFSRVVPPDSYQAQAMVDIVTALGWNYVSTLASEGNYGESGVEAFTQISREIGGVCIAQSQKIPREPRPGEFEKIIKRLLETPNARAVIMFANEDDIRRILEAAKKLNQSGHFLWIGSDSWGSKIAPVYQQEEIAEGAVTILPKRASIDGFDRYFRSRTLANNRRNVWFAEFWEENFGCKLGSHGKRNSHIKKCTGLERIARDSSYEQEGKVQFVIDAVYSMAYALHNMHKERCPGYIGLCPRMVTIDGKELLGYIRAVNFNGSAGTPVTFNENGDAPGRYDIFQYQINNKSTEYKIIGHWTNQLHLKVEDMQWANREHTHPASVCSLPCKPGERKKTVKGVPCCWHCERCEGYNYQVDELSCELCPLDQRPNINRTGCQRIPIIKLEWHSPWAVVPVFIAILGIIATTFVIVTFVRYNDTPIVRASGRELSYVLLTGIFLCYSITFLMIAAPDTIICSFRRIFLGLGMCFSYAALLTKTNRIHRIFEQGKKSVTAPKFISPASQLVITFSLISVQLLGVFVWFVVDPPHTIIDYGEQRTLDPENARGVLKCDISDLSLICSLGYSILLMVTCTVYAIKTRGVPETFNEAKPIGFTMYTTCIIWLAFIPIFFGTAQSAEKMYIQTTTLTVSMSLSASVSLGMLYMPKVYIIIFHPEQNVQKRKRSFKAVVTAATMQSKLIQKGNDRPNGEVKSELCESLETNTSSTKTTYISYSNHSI

Question: For `Cc1ccsc1/C=N/NC(=O)c1sccc1C`, which z-score is on record?
Answer: 5.91 (active)

Question: With `CSC1=N/C(=C\c2ccc(F)cc2)C(=O)S1` as the molecule, how does the z-score read?
Answer: -0.817

Question: How did the z-score turn out when `CCn1c(SCc2nc(-c3ccccc3)no2)nc2ccccc21` was run?
Answer: 3.16 (active)

Question: `CN=c1scc(-c2cccs2)n1/N=C/c1ccccc1O` was tested. Which z-score did it give?
Answer: 0.0374

Question: `O=C(Cn1ccc2ccccc2c1=O)N1CCN(Cc2ccc3c(c2)OCO3)CC1` was tested. Which z-score did it give?
Answer: 0.477

Question: How did the z-score turn out when `CC1=NN(c2ccccc2)C(=O)C1C(=O)c1ccc(Cl)cc1` (configuration not stated) was run?
Answer: 2.14

Question: How did the z-score turn out when `O=C1c2ccccc2C(=O)N1CNc1ccccc1` was run?
Answer: 0.141

Question: How did the z-score turn out when `CCCNC(=O)C(=O)Nc1ccc(N(C)C)cc1` was run?
Answer: -0.0526

Question: `O=S(=O)(Nc1ccc2c(c1)OCCO2)c1ccc(F)cc1` was tested. Which z-score did it give?
Answer: -0.102

Question: `CCC(=O)Nc1ccc2c(c1)ncn2-c1ccccc1` was tested. Which z-score did it give?
Answer: 0.261

Question: `CCOC(=O)c1c(NC(=S)Nc2ccccc2)sc2c1CC(C)(C)SC2` was tested. Which z-score did it give?
Answer: -0.0674

Question: `CCn1cc(S(=O)(=O)CC(=O)Nc2ccc(C)cc2)c2ccccc21` was tested. Which z-score did it give?
Answer: -0.393

Question: `S=c1[nH]nc(Cc2ccccc2)n1-c1ccccc1` was tested. Which z-score did it give?
Answer: 0.938

Question: `Cc1ccc(C)c(N(CC(=O)NN=C2CCCCCCC2)S(C)(=O)=O)c1` was tested. Which z-score did it give?
Answer: -0.202

Question: Which z-score does the source give for `CCCn1nc(C(=O)OCC(=O)c2ccc3c(c2)NC(=O)CO3)c2ccccc2c1=O` here?
Answer: -1.71

Question: With `Cc1nn(-c2ccc(F)cc2)c(Cl)c1/C=N/NC(=O)c1cccc(S(=O)(=O)N2CCCC2)c1` as the molecule, how does the z-score read?
Answer: -0.115

Question: Which z-score does the source give for `COc1cc(/C=N/NC(=O)c2ccc([N+](=O)[O-])cc2Cl)cc(Br)c1O` here?
Answer: 0.0738

Question: Which z-score does the source give for `Cc1cc2nc(-c3ccco3)cc(C(F)(F)F)n2n1` here?
Answer: 0.0437

Question: `CCNCCOC(c1ccccc1)c1ccccc1` was tested. Which z-score did it give?
Answer: 0.455

Question: Which z-score does the source give for `CCOC(=O)c1cc(CC)sc1NC(=O)c1ccc(N2C(=O)CCC2=O)cc1` here?
Answer: -0.383

Question: `Cc1cc(C)c2nc(SCC(=O)NCCC3=CCCCC3)cc(C)c2c1` was tested. Which z-score did it give?
Answer: 3.98 (active)

Question: Which z-score does the source give for `CCCCN(CCCC)S(=O)(=O)c1ccc(NC(=O)c2cccs2)cc1` here?
Answer: 0.572

Question: `COc1ccc(CSc2nc(C)cc(=O)[nH]2)cc1Br` was tested. Which z-score did it give?
Answer: -1.02

Question: How did the z-score turn out when `COc1cc(C=O)ccc1OS(=O)(=O)c1ccccc1[N+](=O)[O-]` was run?
Answer: -0.429

Question: How did the z-score turn out when `S=C(NCCN1CCOCC1)Nc1ccc(Cl)cc1` was run?
Answer: -0.102

Question: `CC/C(=N\NC(=O)c1ccccc1Cl)c1ccc(Br)s1` was tested. Which z-score did it give?
Answer: 0.216

Question: How did the z-score turn out when `O=[N+]([O-])c1cc(/C=N/N2CCN(C3c4ccccc4-c4ccccc43)CC2)ccc1Cl` was run?
Answer: 0.148

Question: Which z-score does the source give for `O=C(NCc1cccnc1)c1cccc(Cl)c1` here?
Answer: 0.278

Question: How did the z-score turn out when `O=C(CCCn1c(=S)[nH]c2cc3c(cc2c1=O)OCO3)N1CCN(c2ccc(Cl)cc2)CC1` was run?
Answer: -0.36

Question: `Fc1cc(F)c2nc(Nc3nc4cc5c(cc4s3)OCO5)sc2c1` was tested. Which z-score did it give?
Answer: 1.9

Question: `O=C(CCC(=O)Nc1ccccc1)NNC(=O)C(c1ccccc1)c1ccccc1` was tested. Which z-score did it give?
Answer: 0.336

Question: For `CCC(=O)NCC(=O)OCC(=O)c1ccccc1`, which z-score is on record?
Answer: -0.0257

Question: Which z-score does the source give for `O=c1oc2ccccc2cc1-c1csc(Nc2nc3c(F)cccc3s2)n1` here?
Answer: 0.848

Question: How did the z-score turn out when `CCOCCN1CCN(c2c(CC)c(C)nc3cc(-c4cc(OC)cc(OC)c4)nn23)CC1` was run?
Answer: -0.938

Question: For `CCOC(=O)CSc1nc(C)c2cc(OC)ccc2n1`, which z-score is on record?
Answer: 6.89 (active)

Question: `CCC(=O)Nc1nc2ccc(S(C)(=O)=O)cc2s1` was tested. Which z-score did it give?
Answer: 0.244

Question: `O=C(COc1cccc2cccnc12)N1CCc2ccccc2C1` was tested. Which z-score did it give?
Answer: 0.452

Question: Which z-score does the source give for `CCOc1ccccc1Nc1nc(-c2sc(NC(=O)c3ccc([N+](=O)[O-])cc3)nc2C)cs1` here?
Answer: 0.209

Question: With `CCOC(=O)C1CCCN(C(=O)c2cnn3c(C(F)(F)F)cc(-c4ccccc4)nc23)C1` (configuration not stated) as the molecule, how does the z-score read?
Answer: -2.11

Question: How did the z-score turn out when `c1ccc(C(c2ccccc2)N2CCN(c3nc4ccccc4n4cnnc34)CC2)cc1` was run?
Answer: -0.222

Question: How did the z-score turn out when `CCn1c(SCC(=O)Nc2ccc(N3CCOCC3)c(Cl)c2)nnc1-c1ccc(N)cc1` was run?
Answer: 2.78

Question: For `O=c1c2ccccc2nc(CSc2ncnc3nc[nH]c23)n1-c1cccc(C(F)(F)F)c1`, which z-score is on record?
Answer: -0.256

Question: For `O=S(=O)(Nc1nc(-c2sccc2Cl)cs1)c1cc(Cl)ccc1Cl`, which z-score is on record?
Answer: 3.41 (active)

Question: Which z-score does the source give for `CCn1c(-c2csc(-c3ccccc3)n2)n[nH]c1=S` here?
Answer: 0.398

Question: `Cc1ccc(-c2cc(C(=O)N/N=C/C=C/c3ccco3)c3ccccc3n2)cc1C` was tested. Which z-score did it give?
Answer: 2.64

Question: For `O=C1CCCc2c1[nH]c1ccc(CN3CCCCC3)cc21`, which z-score is on record?
Answer: 0.129

Question: With `CC(=O)Nc1ccc(SCC(=O)c2cc(C)n(-c3ccccc3F)c2C)cc1` as the molecule, how does the z-score read?
Answer: 4.45 (active)

Question: `CCNC(=O)CC1SC(=Nc2cccc(Cl)c2C)N(C)C1=O` (configuration not stated) was tested. Which z-score did it give?
Answer: 0.271

Question: For `CCOC(=O)C1=C(CC)OC(N)=C(C#N)C1c1cccs1` (configuration not stated), which z-score is on record?
Answer: -0.237

Question: For `O=C(Nc1ccc(CN2CCOCC2)cc1)c1cc2ccccn2n1`, which z-score is on record?
Answer: 4.59 (active)

Question: With `CNC(=S)N(Cc1ccc(OC)cc1)C1CC(=O)N(c2ccc(C(=O)OC)cc2)C1=O` (configuration not stated) as the molecule, how does the z-score read?
Answer: -0.228

Question: `O=C(NCC1CCCO1)c1cccc(Br)c1` (configuration not stated) was tested. Which z-score did it give?
Answer: 0.348

Question: For `c1ccc2c(c1)CCCN2c1nc2ccccc2n2cnnc12`, which z-score is on record?
Answer: -0.203

Question: With `CCOc1ccccc1C1CC(c2ccc(F)cc2)Nc2nc(N)nn21` (configuration not stated) as the molecule, how does the z-score read?
Answer: -0.0345

Question: `COc1ccc2cc(C(=O)NCC(=O)O)sc(=O)c2c1OC` was tested. Which z-score did it give?
Answer: 3.42 (active)

Question: How did the z-score turn out when `Cc1ccc2c(c1)CCCN2C(=O)c1ccncc1` was run?
Answer: 0.255

Question: With `CC1Cc2ccccc2N1C(=O)CSc1nnc(CNc2ccccc2)o1` (configuration not stated) as the molecule, how does the z-score read?
Answer: -0.151

Question: With `CCCCOC(=O)CNc1n[nH]c(=S)[nH]c1=O` as the molecule, how does the z-score read?
Answer: 0.182

Question: With `Cc1ccc(NC(=O)Cn2cccc2)cc1Cl` as the molecule, how does the z-score read?
Answer: 2.51

Question: For `Cn1c(N2CCN(C(=O)NC34CC5CC(CC(C5)C3)C4)CC2)nc2ccccc21`, which z-score is on record?
Answer: -0.317

Question: For `Fc1ccccc1N1CCN(CCCNc2ccc3nncn3n2)CC1`, which z-score is on record?
Answer: 0.731

Question: Which z-score does the source give for `COc1cccc(NS(=O)(=O)c2ccc(NC(C)=O)cc2)c1` here?
Answer: -0.261

Reference: PubChem BioAssay AID488969 (Vanderbilt High Throughput Screening Facility, 2010)
